Shown are actives, neighbours in structure and some others; about 2.8% of the full set was active somewhere.
POLB inh: qHTS Assay for Inhibitors of DNA Polymerase Beta | P06746 | Pol beta primer extension/strand displacement, fluorescence kinetic | Potency, µM (highest dose often 114 µM), inactives show top-dose activity change, negative = inhibition, actives largely listed as inhibitors | actives 1.3% (n = 340,000); further: potency means the concentration at half of the fitted maximal effect; on the % scale 0 is the no-effect control and ±100 the full control effect
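Pol beta (10 nM) was preincubated with compound for 15 min at room temperature. The reaction was then started with 50 nM substrate and read immediately and after a further 10 min at room temperature.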
Pol kappa inh: qHTS for Inhibitors of Polymerase Kappa | AID 588579, 2011 | purified Pol kappa, fluorescent DNA synthesis assay, 10 min | Potency, µM (doses to about 107 µM), inactives show top-dose activity, negative = inhibition, actives largely listed as inhibitors | actives 0.53% (n = 400,000) | DNA polymerase kappa (Homo sapiens), Q9UBT6; further: potency means the concentration at half of the fitted maximal effect; on the % scale 0 is the no-effect control and ±100 the full control effect
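10 nM Pol kappa was preincubated with compounds for 15 min at room temperature. Reaction started with 50 nM (final) substrate. Fluorescence read kinetically at 0 and 10 min.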
Pol iota inh: qHTS for Inhibitors of Polymerase Iota. DNA polymerase iota (Homo sapiens), Q9UNA4. Pol iota fluorescent replication assay, 10 min. Potency, µM (highest dose often 115 µM), inactives show at the highest dose activity, negative = inhibition, actives largely listed as inhibitors. actives 1% (n = 390,000); further: potency means the concentration at half of the fitted maximal effect
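Fluorescent replication assay read twice, at 0 min and 10 min after adding 50 nM (final) substrate. Enzyme (10 nM) and compounds were first incubated 15 min at room temperature; enzyme-free buffer wells were negative controls.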
PI5P4K alpha inh: qHTS for Inhibitors of phosphatidylinositol 5-phosphate 4-kinase (PI5P4K); Phosphatidylinositol 5-phosphate 4-kinase type-2 alpha (Homo sapiens), P48426; PI5P4Kalpha enzyme, ADP-Glo luminescence, 60 min; hits give low values; max response, %; actives 1.2% (n = 330,000); active means max response of -50% or lower; inconclusive means between -30% and -50%; inactive means -30% or higher; further: value at the top dose of about 77 µM; on the % scale 0 is the no-effect control and ±100 the full control effect
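PI5P4Kalpha ADP-Glo assay; 5 microM ATP final; 60 min RT reaction; HEPES pH 7.4/EGTA/CHAPS, 5% DMSO; controls lacking substrate or enzyme; luminescent end-point.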
POLH inh: qHTS for Inhibitors of Polymerase Eta | Potency, µM (highest dose often 114 µM), inactives show top-dose activity change, negative = inhibition, hits mostly inhibitors | recombinant Pol eta, fluorescent DNA replication assay | actives 1.2% (n = 390,000) | AID 588591, 2011; further: potency means the concentration at half of the fitted maximal effect; on the % scale 0 is the no-effect control and ±100 the full control effect
Target sequence (Q9Y253 whole entry, looked up): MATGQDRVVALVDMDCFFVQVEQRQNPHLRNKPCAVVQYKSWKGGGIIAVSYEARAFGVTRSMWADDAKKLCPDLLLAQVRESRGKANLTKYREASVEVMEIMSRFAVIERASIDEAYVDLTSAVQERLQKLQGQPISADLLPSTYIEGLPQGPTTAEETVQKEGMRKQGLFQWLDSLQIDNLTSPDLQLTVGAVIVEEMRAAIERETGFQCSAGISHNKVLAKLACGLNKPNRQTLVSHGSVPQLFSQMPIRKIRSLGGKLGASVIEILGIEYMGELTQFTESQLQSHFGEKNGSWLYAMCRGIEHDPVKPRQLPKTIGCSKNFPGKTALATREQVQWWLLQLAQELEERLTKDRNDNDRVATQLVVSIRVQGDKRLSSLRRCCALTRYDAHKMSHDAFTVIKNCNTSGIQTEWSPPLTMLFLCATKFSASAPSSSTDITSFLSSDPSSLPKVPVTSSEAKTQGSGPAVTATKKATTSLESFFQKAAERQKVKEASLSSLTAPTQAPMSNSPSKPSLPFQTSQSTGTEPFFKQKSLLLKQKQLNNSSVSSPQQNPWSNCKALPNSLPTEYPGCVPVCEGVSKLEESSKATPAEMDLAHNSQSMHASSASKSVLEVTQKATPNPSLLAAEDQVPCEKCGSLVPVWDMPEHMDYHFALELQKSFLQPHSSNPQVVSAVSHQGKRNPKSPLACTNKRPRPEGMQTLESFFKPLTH
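Pol eta (10 nM) was preincubated with compounds for 15 min at room temperature, after which fluorescent replication substrate (50 nM final) was added to start the reaction. Fluorescence was read kinetically at 0 and 10 min.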
WRN inhibitor: qHTS for Inhibitors of WRN Helicase; Bifunctional 3'-5' exonuclease/ATP-dependent helicase WRN (Homo sapiens), Q14191; WRN helicase unwinding, fluorescent forked duplex, kinetic; Potency, µM (top dose mostly 114 µM), for inactives: top-dose activity change, negative = inhibition, usual class: inhibitors; actives 0.46% (n = 360,000); further: potency means the concentration at half of the fitted maximal effect; on the % scale 0 is the no-effect control and ±100 the full control effect; nearly all actives have a fitted effect of over 55% in size
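Enzyme (20 nM final) and test compound sit together 15 min at room temperature before substrate addition. Substrate is a single-forked duplex oligonucleotide (100 nM) labelled with fluorophore and quencher, with 2 mM ATP; helicase unwinding raises red fluorescence, read kinetically.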
* = called active by the depositor; [ ] = another dose, or the depositor's remark. Unless noted, the call rests on the fitted dose curve; in most records, active means well fitted curve in the direction sought with a large enough effect; inconclusive means small, poorly fitted or top-dose-only effect, or another doubt; inactive means no such curve, though single readings can be large; an effect the other way counts as inactive or inconclusive.

`O=C(CN1C(=O)S/C(=C\c2ccccn2)C1=O)Nc1ccccc1` gave POLB inh 10.8%, Pol kappa inh -1.8%, Pol iota inh 15.7%, PI5P4K alpha inh -2.4, POLH inh -3.6% and WRN inhibitor 10.7%.
O=C(c1ccccc1)C(c1ccccc1)[n+]1csc2ccccc21 (centres undefined) was read as Pol kappa inh -16.2% and Pol iota inh 7.4%.
Screening CCCCCCCCCCCCCCCC[n+]1ccc(C)cc1 returned Pol kappa inh -13.9% and Pol iota inh 12.2%.
For O=C1ON=C(c2ccccc2)/C1=C\c1ccco1 the results were POLB inh 31.6µM*, Pol kappa inh -18.6%, Pol iota inh 7.8%, PI5P4K alpha inh 0.3, POLH inh -4.0% and WRN inhibitor -6.1%.
Screening O=C(CCc1ccccc1)NNC(=O)COc1ccc(Br)cc1 returned POLB inh inconclusive, Pol kappa inh inconclusive, Pol iota inh 50.1µM*, PI5P4K alpha inh 3.8, POLH inh 10.5% and WRN inhibitor -7.3%[11.6 µM].
For CCOC(=O)c1c(NC(=O)c2cc(=O)c3c(C)cc(C)cc3o2)sc(C)c1C the results were POLB inh -4.1%, Pol kappa inh 10.9%, Pol iota inh 26.0% and POLH inh -11.9%.
`COc1ccc(Nc2nc(N3CCCC3)c3ccccc3n2)cc1` gave POLB inh 35.5µM*, Pol kappa inh -5.4%, Pol iota inh inconclusive, PI5P4K alpha inh 0.7, POLH inh -28.8% and WRN inhibitor inconclusive.
`CCOC(=O)C1(CC2CC2)CCN(Cc2ccc(OC)cc2F)CC1` gave POLB inh 89.1µM*, Pol kappa inh -23.9%, Pol iota inh 156.3%, PI5P4K alpha inh 1.8, POLH inh -21.0% and WRN inhibitor -4.0%.
`Cc1cc(/C=C2\SC(=O)N(CC(=O)Nc3ccccc3F)C2=O)c(C)n1C` gave POLB inh 21.0%, Pol kappa inh 0.7%, Pol iota inh 103.6%, PI5P4K alpha inh -8.0, POLH inh -16.3% and WRN inhibitor -8.0%.
For Cc1oc2cc3oc(=O)c(CCC(=O)NCCC(=O)O)c(C)c3cc2c1C the results were POLB inh 1.3%, Pol kappa inh -4.1%, Pol iota inh 3.3%, PI5P4K alpha inh 2.7, POLH inh 56.2µM* and WRN inhibitor -10.1%.
Screening COc1ccc2[nH]c(=O)c(-c3nnn(-c4ccccc4)n3)cc2c1 returned POLB inh 2.1%, Pol kappa inh 14.5%, Pol iota inh 18.1%, PI5P4K alpha inh -13.9, POLH inh -11.7% and WRN inhibitor 5.1%.
For Cc1ccc(CNC(=O)[C@H](C)[C@H]2C[C@]2(C)[C@H](NC(=O)OCc2ccccc2)c2ccccc2)o1 the results were POLB inh -6.3%, Pol kappa inh -14.1%, Pol iota inh inconclusive, PI5P4K alpha inh -52.0*, POLH inh -10.1% and WRN inhibitor -11.4%.
Screening Cc1ccc(-c2cc(C(=O)NC3=NCCS3)c3cc(Br)ccc3n2)o1 returned POLB inh 79.4µM*.
